Experimental findings from PubChem BioAssay (NCATS) are described below.

A number with no mark means an inactive call. Results filed as inconclusive are left out. Activity calls are given as the source filed them. The call rests on the fitted dose curve; in most records, active means well fitted inhibition curve with a large enough effect; inconclusive means small, poorly fitted or top-dose-only effect; inactive means flat fitted curve, though single readings scatter. Where a SMILES comes first, the peptide text is derived from it. [ ]: non-standard residue; d: D form. 2Abz = Nc1ccccc1C(=O)O

The target in experiment [1] is Glutathione peroxidase 1 (Homo sapiens) (UniProt P07203). The experiment is described as follows: Primary qHTS Assay for Inhibitors of Recombinant Selenoprotein Glutathione Peroxidase 1 (GPX1) (AID 1845191). Further: nearly all actives have a fitted effect of over 65% in size. Further: potency means the concentration at half of the fitted maximal effect. On activity, negative = inhibition: on the % scale 0 is the no-effect control and ±100 the full control effect. The method, boiled down:
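10 nM GPX1 + cpd, 30 min RT; start w/ 1 mM GSH, 0.5 mM cumene hydroperoxide, 0.5 mM NADPH, 100 nM GR, 0.01% BSA; buffer 50 mM Tris-HCl pH 7.5, 2 mM EDTA, 150 mM NaCl; Fl 340/450, 0 & 15 min.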

For experiment [2], the target named is Phospholipid hydroperoxide glutathione peroxidase GPX4 (Homo sapiens) (UniProt P36969). The experiment is described as follows: Primary qHTS Assay for Inhibitors of Recombinant Selenoprotein Glutathione Peroxidase 4 (GPX4) (AID 1845192). Further: nearly all actives have a fitted effect of over 65% in size. Further: potency means the concentration at half of the fitted maximal effect. On activity change, negative = inhibition: series mostly up to about 50 µM; on the % scale 0 is the no-effect control and ±100 the full control effect. The method, boiled down: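 NADPH consumption, followed by fluorescence at 340/450 nm between 0 and 15 min, reports GPX4 activity via coupled glutathione reductase (100 nM). Enzyme 200 nM was pre-exposed to compound 30 min; 0.5 mM cumene hydroperoxide and 1 mM GSH served as substrates.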

In experiment [3] the target is Luciferin 4-monooxygenase (Photinus pyralis) (UniProt P08659). In words: Primary firefly luciferase (FLuc) qHTS assay for identification of artifact compounds. (AID 1845220). Further: nearly all actives have a fitted effect of over 60% in size.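 On activity change, negative = inhibition: series mostly up to about 54 µM; plate controls were DMSO vehicle for no effect and no enzyme for full effect.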 The method, boiled down:
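Compounds sat 15 min at room temperature with 10 uM luciferin and 10 uM ATP (pH 7.6 Tris acetate). Firefly luciferase (10 nM final) was then added, and luminescence was read 5 min later. Data normalized to no-enzyme and DMSO controls were Hill-fitted.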

Sequence of Glutathione peroxidase 1 (Homo sapiens) (P07203 whole entry, looked up): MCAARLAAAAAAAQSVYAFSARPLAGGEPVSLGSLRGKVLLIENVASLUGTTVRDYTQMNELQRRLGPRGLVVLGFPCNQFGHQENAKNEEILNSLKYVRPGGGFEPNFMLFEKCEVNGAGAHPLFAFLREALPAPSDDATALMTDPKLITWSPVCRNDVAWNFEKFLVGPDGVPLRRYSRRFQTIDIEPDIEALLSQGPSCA
Sequence of Phospholipid hydroperoxide glutathione peroxidase GPX4 (Homo sapiens) (P36969 whole entry, looked up): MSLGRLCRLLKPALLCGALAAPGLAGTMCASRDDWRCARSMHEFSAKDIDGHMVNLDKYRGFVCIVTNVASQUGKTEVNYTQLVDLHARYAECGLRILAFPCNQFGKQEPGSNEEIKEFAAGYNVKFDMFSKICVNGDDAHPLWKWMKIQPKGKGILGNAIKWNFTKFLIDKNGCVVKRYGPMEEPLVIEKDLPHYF

For the compound `CCc1cc2c(=O)c(-c3nc4ccccc4s3)coc2c(CN2CCCCC2)c1O`, the Potency in experiment [1] is 11.1 µM (active). Also, the Potency entry in experiment [2] and in experiment [3] was “inactive” each time.
Take `C/C(=C/CO)CC[C@@H]1[C@@]2(C)CCC[C@](C)(C(=O)O)C2CC[C@@]1(C)O` (some centres undefined): the Potency entry in experiment [1], in experiment [2] and in experiment [3] was “inactive” in each case.
In the case of `COc1ncc(-c2ccc3c(Nc4cc(Oc5cc(F)cc(F)c5)cc(C(=O)O)c4)c(S(=O)(=O)NC4CC4)cnc3c2)c(OC)n1`, the Potency entry in experiment [1], in experiment [2] and in experiment [3] was “inactive” each time.
For the compound `CCC(=O)NS(=O)(=O)c1ccc(-c2c(-c3ccccc3)noc2C)cc1`, the Potency entry in experiment [1], in experiment [2] and in experiment [3] was “inactive” in each case.
`CCC(C)C1NC(=O)C2CCCN2C(=O)C(C(C)C)NC(=O)c2ccccc2NC(=O)C(Cc2ccc(O)cc2)NC(=O)C(C)NC(=O)C(C(C)O)NC1=O` (centres undefined) (cyclo([2Abz]VPITAY); configuration not given here): the Potency entry in experiment [1], in experiment [2] and in experiment [3] was “inactive” each time.
As for `Cc1cn2c(N)c(Cl)cc(C(=O)NCC3CCN(CC(C)C)CC3)c2n1`, the Potency result in experiment [1] and in experiment [3] was “inactive” in each case. For the same compound, the Potency in experiment [2] was 22.7 µM (active).
Regarding `CC1=CCC2C(C)(CO)CCCC2(C)C1CC12OC1C(O)C(CO)=CC2O` (centres undefined), the Potency entry in experiment [1], in experiment [2] and in experiment [3] was “inactive” in each case.
`C=CC(C)(O)CO[C@@H]1O[C@H](CO)[C@@H](O)[C@H](O)[C@H]1O` (some centres undefined): the Potency result in experiment [1], in experiment [2] and in experiment [3] was “inactive” in each case.
`CNC(=O)[C@H]1O[C@@H](n2cnc3c(NCc4ccc(N)c(I)c4)ncnc32)[C@H](O)[C@@H]1O`: the activity, negative = inhibition in experiment [1] is 3.67% [at 9.52 µM]. The activity change, negative = inhibition in experiment [2] was -1.09% [at 9.73 µM]. Further, the outcome in experiment [3] was “inactive [at 11.6 µM]”.
On to `CC(CCC1(O)OC2CC3C4CCC5CC(O[C@@H]6O[C@H](CO)[C@@H](O)[C@H](O)[C@H]6O[C@@H]6OC[C@@H](O)[C@H](O)[C@H]6O)C(O)CC5(C)C4CCC3(C)C2C1C)CO[C@@H]1O[C@H](CO)[C@@H](O)[C@H](O)[C@H]1O` (some centres undefined), for which the Potency result in experiment [1] and in experiment [2] was “inactive” throughout. Further, the activity change, negative = inhibition in experiment [3] was 1.24% [at 11.6 µM].
As to `C[C@@H](Nc1cc(NS(=O)(=O)N2CCC2)nc(SCc2cccc(F)c2F)n1)[C@@H](O)CO`, the Potency entry in experiment [1], in experiment [2] and in experiment [3] was “inactive” each time.
`COc1cc(C2OCC3C(c4ccc(OC5OC(CO)C(O)C(O)C5O)c(OC)c4)OCC23)ccc1O` (centres undefined): the Potency entry in experiment [1], in experiment [2] and in experiment [3] was “inactive” each time.
`CC(C)(OC1OC(CO)C(O)C(O)C1O)C1CCC(O)(CO)C2CC(O)C(C)(O)C2C1` (centres undefined): the Potency entry in experiment [1], in experiment [2] and in experiment [3] was “inactive” each time.
For `C[C@@H]1O[C@@H](O[C@@H]2[C@@H](O)[C@H](O[C@@H]3[C@@H](O)[C@@H](O)[C@H](O[C@H]4[C@H](OC(=O)[C@]56CCC(C)(C)C[C@H]5C5=CCC7[C@@]8(C)C[C@H](O)[C@H](O[C@@H]9O[C@H](C(=O)O)[C@@H](O)[C@H](O)[C@H]9O)[C@@](C)(CO)C8[C@H](O)C[C@@]7(C)[C@]5(C)CC6)OC[C@H](O)[C@@H]4O)O[C@H]3C)OC[C@H]2O)[C@H](O)[C@H](O)[C@H]1O` (some centres undefined), the values for the outcome in experiment [1] and in experiment [3] were “inactive [at 9.52 µM]” and “inactive [at 11.6 µM]”, respectively. Also, the activity change, negative = inhibition in experiment [2] is -2.98% [at 9.73 µM].
`CC(=O)O[C@@H]1C[C@@]23C[C@@]24CC[C@H](OC2OC[C@@H](O)[C@H](O)[C@H]2O)C(C)(C)[C@@H]4CC[C@H]3[C@]2(C)CC3OC4(C[C@@H](C)C3[C@@]12C)OCC1(C)OC14` (some centres undefined): the Potency entry in experiment [1], in experiment [2] and in experiment [3] was “inactive” each time.
In the case of `CC1(C)NC2N(C1=O)c1ccccc1C2(O)CC(C(=O)O)n1cnc2ccccc2c1=O` (centres undefined), the Potency result in experiment [1], in experiment [2] and in experiment [3] was “inactive” in each case.
With `C=CC1(C)CC(O)C2(CCC3C(C)(C(=O)O)CCCC3(C)C2=O)C1` (centres undefined), the Potency result in experiment [1], in experiment [2] and in experiment [3] was “inactive” in each case.
For the compound `CC/C=C/CC1=C(CCCCCCCC(=O)O)CCC1=O`, the Potency result in experiment [1], in experiment [2] and in experiment [3] was “inactive” each time.
On to `C=CC1C(O[C@@H]2O[C@H](CO)[C@@H](O)[C@H](O)[C@H]2O)OC=C(C(=O)OC)C1CC(=O)O` (some centres undefined), for which the Potency result in experiment [1], in experiment [2] and in experiment [3] was “inactive” throughout.
In the case of `COC1=Cc2c(nc3n(c2=O)C(C)C(=O)NC3(O)C(C)C)OC=C1` (centres undefined), the Potency result in experiment [1], in experiment [2] and in experiment [3] was “inactive” each time.
For `CC1CC(O)CC(C)(C)C1(O)CCO` (centres undefined), the Potency result in experiment [1], in experiment [2] and in experiment [3] was “inactive” each time.
As for `CC1(C(=O)O)CCCC2(C)C1CCC13CC(CCC21)C1(CO)OC31` (centres undefined), the Potency result in experiment [1], in experiment [2] and in experiment [3] was “inactive” throughout.
In the case of `COc1cc(/C=C/C(=O)O[C@H]2[C@H](O)[C@@H](CO)O[C@@]2(CO)O[C@H]2O[C@H](COC(=O)c3ccc(O)cc3)[C@@H](O)[C@H](O)[C@H]2O)cc(OC)c1OC`, the Potency entry in experiment [1], in experiment [2] and in experiment [3] was “inactive” each time.
Turning to `C[C@@H]1CC[C@]2(C(=O)O)CC[C@]3(C(=O)O)C(=CCC4[C@@]5(C)CC[C@H](O[C@@H]6O[C@@H](C)[C@H](O[C@@H]7O[C@H](CO)[C@@H](O)[C@H](O)[C@H]7O)[C@@H](O)[C@H]6O)C(C)(C)C5CC[C@]43C)C2[C@H]1C` (some centres undefined), the Potency entry in experiment [1], in experiment [2] and in experiment [3] was “inactive” throughout.
For the compound `CC[C@H](C)/C=C(C)/C=C/C(=O)Cc1cc(O)c(C)c(O)c1C=O`, the Potency result in experiment [1], in experiment [2] and in experiment [3] was “inactive” throughout.
In the case of `Nc1c(Br)cc(Br)cc1CNC1CCC(O)CC1` (centres undefined), the Potency result in experiment [1], in experiment [2] and in experiment [3] was “inactive” in each case.
Turning to `CN(C)C/C=C/C(=O)Nc1ccc(C(=O)Nc2cccc(Nc3ncc(Cl)c(-c4c[nH]c5ccccc45)n3)c2)cc1`, the Potency result in experiment [1], in experiment [2] and in experiment [3] was “inactive” each time.
Regarding `O=C(O)[C@H]1CCCC[C@H]1C(=O)N1CCc2ccccc2[C@H]1CN1C(=O)c2ccccc2C1=O`, the Potency result in experiment [1], in experiment [2] and in experiment [3] was “inactive” throughout.
